{"source": "PubChem BioAssay (Tox21)", "note": "Inconclusive results are not listed. A call without a number means that no potency is given here. Activity calls are given as the source filed them. Unless noted, calls come from the whole dose curve; as a rule, active = well fitted curve in the direction sought with a large enough effect in the repeat runs; inconclusive = weak or mixed curves; inactive = no such curve, though single readings can be large; an effect the other way counts as inactive or inconclusive."}
{"biological_target": "Androgen receptor (Homo sapiens) (UniProt P10275)", "sequence (P10275 whole entry, looked up)": "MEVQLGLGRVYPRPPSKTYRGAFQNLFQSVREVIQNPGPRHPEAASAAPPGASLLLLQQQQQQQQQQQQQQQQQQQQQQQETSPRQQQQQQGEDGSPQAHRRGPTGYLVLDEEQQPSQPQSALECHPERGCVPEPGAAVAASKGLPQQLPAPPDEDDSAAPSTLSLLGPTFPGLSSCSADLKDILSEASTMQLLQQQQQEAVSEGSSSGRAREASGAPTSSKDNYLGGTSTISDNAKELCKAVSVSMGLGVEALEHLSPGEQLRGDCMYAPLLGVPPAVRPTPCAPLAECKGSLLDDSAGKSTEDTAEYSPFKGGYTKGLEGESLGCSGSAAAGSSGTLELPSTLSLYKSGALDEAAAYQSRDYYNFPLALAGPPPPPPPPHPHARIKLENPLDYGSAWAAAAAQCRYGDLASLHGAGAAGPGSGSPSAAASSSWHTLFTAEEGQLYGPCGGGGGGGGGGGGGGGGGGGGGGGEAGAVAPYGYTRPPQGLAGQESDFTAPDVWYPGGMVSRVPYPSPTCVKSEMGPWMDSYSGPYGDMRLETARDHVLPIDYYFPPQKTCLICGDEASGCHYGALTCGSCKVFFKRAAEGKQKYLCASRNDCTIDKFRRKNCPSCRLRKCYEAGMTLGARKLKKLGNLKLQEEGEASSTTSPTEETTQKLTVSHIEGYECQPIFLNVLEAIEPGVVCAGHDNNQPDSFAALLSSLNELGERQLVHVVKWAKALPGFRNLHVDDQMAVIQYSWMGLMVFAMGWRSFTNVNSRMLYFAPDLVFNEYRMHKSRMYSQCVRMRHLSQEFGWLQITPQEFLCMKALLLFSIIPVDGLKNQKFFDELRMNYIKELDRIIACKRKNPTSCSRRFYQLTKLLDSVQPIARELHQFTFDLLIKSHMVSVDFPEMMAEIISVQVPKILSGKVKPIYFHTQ", "assay": "qHTS assay to identify small molecule antagonists of the androgen receptor (AR) signaling pathway (AID 743035; active = well fitted inhibition curve with a large enough effect in the signal ratio in the repeat runs, not every such curve was filed as active; the % refers to the signal ratio)", "details": "HEK293 AR-UAS-bla, R1881-stimulated, beta-lactamase FRET, 16 h; series mostly up to 58.5 µM", "procedure,_shortened": "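HEK293 cells stably carrying a UAS-driven beta-lactamase reporter (AR-UAS-bla GripTite) were plated for 4 h at 37C, then given compound and the agonist R1881 and incubated 16 h. Reporter activity was read by LiveBLAzer B/G FRET fluorescence after 2 h at room temperature.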"}
{"smiles": "CC(C)c1ccc2c(C(C)C)cc(C(C)C)c(S(=O)(=O)O)c2c1", "Potency": "inactive"}
{"smiles": "Cc1cc(NC(=O)C(=O)O)cc(C)c1Oc1ccc(O)c2c1CCC2", "Potency": "inactive"}
{"smiles": "CCN(CC)CCOC(=O)C1(c2ccccc2)CCCC1", "Potency": "inactive"}
{"biological_target": "Androgen receptor (Homo sapiens) (UniProt P10275)", "assay": "qHTS assay to identify small molecule agonists of the androgen receptor (AR) signaling pathway (AID 743036; active = well fitted activation curve with a large enough effect in the signal ratio in the repeat runs, with a control signal flat, not every such curve was filed as active; the % refers to the signal ratio)", "details": "HEK293 AR-UAS-bla GripTite, beta-lactamase FRET ratio, 16 h; series mostly up to 62.4 µM", "procedure,_shortened": "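In this Tox21 qHTS, 2,000 HEK293 AR-bla cells per well were incubated with compounds for 16 h at 37C and 5% CO2. Fluorescence intensity was recorded 2 h after adding LiveBLAzer B/G FRET substrate at room temperature.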"}
{"smiles": "Cc1cc(NC(=O)C(=O)O)cc(C)c1Oc1ccc(O)c2c1CCC2", "outcome": "inactive"}
{"smiles": "CCN(CC)CCOC(=O)C1(c2ccccc2)CCCC1", "outcome": "inactive"}
{"smiles": "CC(=O)N(O)CCCCCNC(=O)CCC(=O)N(O)CCCCCNC(=O)CCC(=O)N(O)CCCCCN", "outcome": "inactive"}
{"biological_target": "Androgen receptor (Homo sapiens) (UniProt P10275)", "assay": "qHTS assay to identify small molecule agonists of the androgen receptor (AR) signaling pathway using the MDA cell line (AID 743040; note: nearly all actives have a fitted effect of over 20% in size)", "details": "MDA-kb2 AR-luc cells, MMTV luciferase, 16 h; series mostly up to 70.3 µM", "procedure,_shortened": "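MDA-kb2 breast carcinoma cells carrying MMTV-luciferase (responsive to AR and GR), plated 5 h then treated 16 h with compounds at 37C, 0% CO2. Read-out was ONE-Glo luminescence after 30 min at room temperature.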"}
{"smiles": "CC(C)c1ccc2c(C(C)C)cc(C(C)C)c(S(=O)(=O)O)c2c1", "Potency": "inactive"}
{"smiles": "CCCOc1ccc2nc(NC(=O)OC)[nH]c2c1", "Potency": "inactive"}
{"smiles": "NC(N)=N/N=C/c1c(Cl)cccc1Cl", "Potency": "inactive"}
{"smiles": "Cc1cc(NC(=O)C(=O)O)cc(C)c1Oc1ccc(O)c2c1CCC2", "Potency": "inactive"}
{"smiles": "CCN(CC)CCOC(=O)C1(c2ccccc2)CCCC1", "Potency": "inactive"}
{"smiles": "O=[N+]([O-])c1cc[n+]([O-])cc1", "Potency": "inactive"}
{"smiles": "CC(=O)N(O)CCCCCNC(=O)CCC(=O)N(O)CCCCCNC(=O)CCC(=O)N(O)CCCCCN", "Potency": "inactive"}
{"tested_on": "not listed separately", "assay": "qHTS assay to identify small molecule antagonists of the androgen receptor (AR) signaling pathway using the MDA cell line - cell viability counter screen (AID 743041; note: nearly all actives have a fitted effect of over 45% in size)", "details": "MDA-kb2 viability, CellTiter-Fluor, 16 h, cells co-treated with R1881 androgen agonist; series mostly up to 70.3 µM", "procedure,_shortened": "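MDA-kb2 AR-luc cells (MMTV-luciferase, AR/GR responsive) treated with compounds plus R1881 agonist for 16 h at 37C. CellTiter-Fluor added at 15.5 h; fluorescence read after 30 min in the same wells.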"}
{"smiles": "O=C(O)Cn1c(C(=O)Nc2nc(-c3ccccc3Cl)cs2)cc2ccccc21", "Potency": "inactive"}
{"smiles": "N=C(N=C(N)N)N1CCOCC1", "Potency": "inactive"}
{"smiles": "CC1=CC(=O)/C(=C(/C)O)C(=O)O1", "Potency": "inactive"}
{"smiles": "O=C1c2cccc(O)c2C(=O)c2c(O)cc(CO)cc21", "Potency": "inactive"}
{"smiles": "CC(=O)O[C@@H]1C(=O)O[C@@H]2[C@H]1OC(=O)[C@@H]2OC(C)=O", "Potency": "inactive"}
{"smiles": "CCOC(=O)C1=C(C)NC(C)=C(C(=O)OC)C1c1cccc([N+](=O)[O-])c1", "note": "(stereo not given)", "Potency": "inactive"}
{"smiles": "CC(C)c1ccc2c(C(C)C)cc(C(C)C)c(S(=O)(=O)O)c2c1", "Potency": "inactive"}
{"smiles": "CC1=CCC(C(C)C)C=C1", "note": "(stereo not given)", "Potency": "inactive"}
{"smiles": "CCCOc1ccc2nc(NC(=O)OC)[nH]c2c1", "Potency": "inactive"}
{"smiles": "CCCCC(CC)(CO)CO", "Potency": "inactive"}
{"smiles": "CCN(CC)CCNC(C(=O)OCCC(C)C)c1ccccc1", "note": "(stereo not given)", "Potency": "inactive"}
{"smiles": "Cc1ccccc1N=Nc1ccc(N=Nc2c(O)ccc3ccccc23)c(C)c1", "Potency": "inactive"}
{"smiles": "Cc1cc(NC(=O)C(=O)O)cc(C)c1Oc1ccc(O)c2c1CCC2", "Potency": "inactive"}
{"smiles": "CC[C@H](C)[C@H](N)C(=O)O", "Potency": "inactive"}
{"smiles": "Oc1ccc(Cc2ccccc2)cc1", "Potency": "inactive"}
{"smiles": "Cc1cccc(OCCOc2cccc(C)c2)c1", "Potency": "inactive"}
{"smiles": "CC(C)=CCCC(C)CC=O", "note": "(stereo not given)", "Potency": "inactive"}
{"smiles": "CCN(CC)CCOC(=O)C1(c2ccccc2)CCCC1", "Potency": "inactive"}
{"smiles": "O=[N+]([O-])c1cc[n+]([O-])cc1", "Potency": "inactive"}
{"smiles": "O=CNc1ccccc1", "Potency": "inactive"}
{"smiles": "CC(=O)N(O)CCCCCNC(=O)CCC(=O)N(O)CCCCCNC(=O)CCC(=O)N(O)CCCCCN", "Potency": "inactive"}
{"smiles": "OCCC1CCCCN1", "note": "(stereo not given)", "Potency": "inactive"}
{"smiles": "CCOC(=O)C1=NN(c2ccccc2)C(=O)C1", "Potency": "inactive"}
{"smiles": "CCCc1ccccc1", "Potency": "inactive"}
{"smiles": "CN(C)C/C=C(/c1ccc(Br)cc1)c1cccnc1", "Potency": "inactive"}
{"smiles": "CCOc1cc(OCC)c(C(=O)CCC(=O)O)cc1OCC", "Potency": "inactive"}
{"smiles": "CC(=O)OCCc1ccccc1", "Potency": "inactive"}
{"biological_target": "Androgen receptor (Homo sapiens) (UniProt P10275)", "assay": "qHTS assay to identify small molecule antagonists of the androgen receptor (AR) signaling pathway using the MDA cell line (AID 743042; note: nearly all actives have a fitted effect of over 55% in size)", "details": "MDA-kb2 AR-luc, MMTV luciferase, R1881 antagonist, 16 h; series mostly up to 70.3 µM", "procedure,_shortened": "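MDA-kb2 breast carcinoma cells carrying MMTV-luciferase (AR/GR responsive) were co-treated with compounds and the agonist R1881 for 16 h at 37C. Inhibition read as ONE-Glo luminescence; CellTiter-Fluor fluorescence measured in parallel for cytotoxicity.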"}
{"smiles": "CC(C)c1ccc2c(C(C)C)cc(C(C)C)c(S(=O)(=O)O)c2c1", "Potency": "inactive"}
{"smiles": "CCCOc1ccc2nc(NC(=O)OC)[nH]c2c1", "Potency": "inactive"}
{"smiles": "Cc1cc(NC(=O)C(=O)O)cc(C)c1Oc1ccc(O)c2c1CCC2", "Potency": "inactive"}
{"smiles": "CCN(CC)CCOC(=O)C1(c2ccccc2)CCCC1", "Potency": "inactive"}
{"smiles": "O=[N+]([O-])c1cc[n+]([O-])cc1", "Potency": "inactive"}
